“And” between values parts separate entries of the source, which are not always exact repeats. Equal values may be shown once. Some compounds were tested as several samples or in several runs, with calls that do not always agree. The source made the active and inactive calls. Rule for the calls: active = hit-call score of the fitted dose curve at least 0.9, where 1 is the maximum; inactive = score below 0.9.
Read-out: Cyclin D2 (CCND2), CCND2 (gene 894)
Experiment: LTEA_HepaRG_CCND2: Life Technologies and Expression Analysis (LTEA) Assay for Cyclin D2 (CCND2) using HepaRG (AID 2283449)
Conditions: mRNA level, 48 h; actives raise or lower the signal
How it was run: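 Read-out is CCND2 mRNA level measured by qRT-PCR in human HepaRG liver cells and normalised to three housekeeping genes. Chemicals were applied for 48 h at up to 100 uM, with gain or loss fitted relative to 0.5% DMSO.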

SMILES	outcome	AC50
CCCCOC(=O)c1ccccc1C(=O)OCCCC	inactive	
O=C(Nc1ccccc1)Nc1ccnc(Cl)c1	inactive	
CN(C)C(=S)SSC(=S)N(C)C	inactive	
CS/C(C)=N/OC(=O)N(C)SN(C)C(=O)O/N=C(\C)SC	inactive	
CC(C)(C)c1ccc(CSc2cnn(C(C)(C)C)c(=O)c2Cl)cc1	inactive	
N#Cc1cc(Br)c(O)c(Br)c1	inactive	
CC(Oc1ccc(Cl)cc1Cl)C(=O)O (configuration not stated)	inactive	
COc1cnc(OC)n2nc(NS(=O)(=O)c3c(OCC(F)F)cccc3C(F)(F)F)nc12	inactive	
CCCCC(CC)COC(=O)c1ccccc1C(=O)OCC(CC)CCCC (configuration not stated)	inactive	
COC(=O)C=C(C)OP(=O)(OC)OC	inactive	
C#CCOS(=O)OC1CCCCC1Oc1ccc(C(C)(C)C)cc1 (configuration not stated)	inactive	
COC(=O)c1ccccc1C(=O)OC	inactive	
O=C(O)COc1nc(Cl)c(Cl)cc1Cl	inactive	
CCCCNC(=O)OCC#CI	inactive	
N#Cc1nn(-c2c(Cl)cc(C(F)(F)F)cc2Cl)c(N)c1S(=O)C(F)(F)F (configuration not stated)	inactive	
Cc1ccc(-c2c(Cl)nc(C#N)n2S(=O)(=O)N(C)C)cc1		0.00629 µM (active)
CCc1nn(C)c(C(=O)NCc2ccc(C(C)(C)C)cc2)c1Cl	inactive	
CCCN(CCC)c1c([N+](=O)[O-])cc(S(N)(=O)=O)cc1[N+](=O)[O-]	inactive	
OC(c1ccc(Cl)cc1)(c1cncnc1)c1ccccc1Cl (configuration not stated)	inactive	
Fc1ccc(Oc2ccnc3cc(Cl)cc(Cl)c23)cc1	inactive	
CNC(=O)ON=CC(C)(C)SC	inactive	
COP(N)(=O)SC (configuration not stated)	inactive	
O=C(O)c1nc(Cl)ccc1Cl	inactive	

Read-out: Cyclin Dependent Kinase Inhibitor 1A (CDKN1A), CDKN1A (gene 1026)
Experiment: LTEA_HepaRG_CDKN1A: Life Technologies and Expression Analysis (LTEA) Assay for Cyclin Dependent Kinase Inhibitor 1A (CDKN1A) using HepaRG (AID 2283450)
Conditions: mRNA level, 48 h; actives raise or lower the signal
How it was run: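 HepaRG, 48 h dosing, 8-pt half-log series from 100 uM top, 0.5% DMSO vehicle, duplicates. Readout: TaqMan qRT-PCR of CDKN1A transcript, housekeeping-normalized (ACTB, GAPDH, POLR2A). Up/down curve fit relative to DMSO.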

SMILES	outcome	AC50
CCCCOC(=O)c1ccccc1C(=O)OCCCC	inactive	
COC(=O)N(OC)c1ccccc1COc1ccn(-c2ccc(Cl)cc2)n1		79 µM (active)
O=C(Nc1ccccc1)Nc1ccnc(Cl)c1		50 µM (active)
CN(C)C(=S)SSC(=S)N(C)C	inactive	
CS/C(C)=N/OC(=O)N(C)SN(C)C(=O)O/N=C(\C)SC	inactive	
CC(C)(C)c1ccc(CSc2cnn(C(C)(C)C)c(=O)c2Cl)cc1		2.3 µM (active)
COc1ccc(C(c2ccc(OC)cc2)C(Cl)(Cl)Cl)cc1	inactive	
N#Cc1cc(Br)c(O)c(Br)c1		10.1 µM (active)
CC(Oc1ccc(Cl)cc1Cl)C(=O)O (configuration not stated)	inactive	
COc1cnc(OC)n2nc(NS(=O)(=O)c3c(OCC(F)F)cccc3C(F)(F)F)nc12	inactive	
CCCCC(CC)COC(=O)c1ccccc1C(=O)OCC(CC)CCCC (configuration not stated)	inactive	
COC(=O)C=C(C)OP(=O)(OC)OC	inactive	
C#CCOS(=O)OC1CCCCC1Oc1ccc(C(C)(C)C)cc1 (configuration not stated)		12.9 µM (active)
COC(=O)c1ccccc1C(=O)OC	inactive	
O=C(O)COc1nc(Cl)c(Cl)cc1Cl	inactive	
CCCCNC(=O)OCC#CI	inactive	
N#Cc1nn(-c2c(Cl)cc(C(F)(F)F)cc2Cl)c(N)c1S(=O)C(F)(F)F (configuration not stated)		32.5 µM (active)
Cc1ccc(-c2c(Cl)nc(C#N)n2S(=O)(=O)N(C)C)cc1	inactive	
CCc1nn(C)c(C(=O)NCc2ccc(C(C)(C)C)cc2)c1Cl		3.24 µM (active)
CCCN(CCC)c1c([N+](=O)[O-])cc(S(N)(=O)=O)cc1[N+](=O)[O-]	inactive	96.1 µM (active)
OC(c1ccc(Cl)cc1)(c1cncnc1)c1ccccc1Cl (configuration not stated)		70.5 µM (active)
Fc1ccc(Oc2ccnc3cc(Cl)cc(Cl)c23)cc1	inactive	
CNC(=O)ON=CC(C)(C)SC	inactive	
COP(N)(=O)SC (configuration not stated)	inactive	
CC(C)C1(C)N=C(c2nc3ccccc3cc2C(=O)O)NC1=O (configuration not stated)	inactive	
O=C(O)c1nc(Cl)ccc1Cl	inactive	

Read-out: Cyclin D1 (CCND1), CCND1 (gene 595)
Experiment: LTEA_HepaRG_CCND1: Life Technologies and Expression Analysis (LTEA) Assay for Cyclin D1 (CCND1) using HepaRG (AID 2283451);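 for AC50: differentiated human HepaRG liver cells in serum-free induction medium; TaqMan qRT-PCR transcript level normalised to ACTB GAPDH and POLR2A housekeeping genes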
Conditions: mRNA level, 48 h; actives raise or lower the signal
How it was run: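 qRT-PCR (Fluidigm 96.96 array) read-out of transcript level, housekeeping-normalized (ACTB/GAPDH/POLR2A). HepaRG cells, 48 h chemical exposure, 8-point half-log series from 100 uM, 0.5% DMSO vehicle; gain or loss relative to DMSO baseline.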

SMILES	outcome	AC50
CCCCOC(=O)c1ccccc1C(=O)OCCCC	inactive	
COC(=O)N(OC)c1ccccc1COc1ccn(-c2ccc(Cl)cc2)n1	inactive	
O=C(Nc1ccccc1)Nc1ccnc(Cl)c1		40.9 µM (active)
CN(C)C(=S)SSC(=S)N(C)C	inactive	
CS/C(C)=N/OC(=O)N(C)SN(C)C(=O)O/N=C(\C)SC	inactive	
CC(C)(C)c1ccc(CSc2cnn(C(C)(C)C)c(=O)c2Cl)cc1	inactive	
COc1ccc(C(c2ccc(OC)cc2)C(Cl)(Cl)Cl)cc1	inactive	
N#Cc1cc(Br)c(O)c(Br)c1		10.4 µM (active)
CC(Oc1ccc(Cl)cc1Cl)C(=O)O (configuration not stated)	inactive	
COc1cnc(OC)n2nc(NS(=O)(=O)c3c(OCC(F)F)cccc3C(F)(F)F)nc12	inactive	
CCCCC(CC)COC(=O)c1ccccc1C(=O)OCC(CC)CCCC (configuration not stated)	inactive	
COC(=O)C=C(C)OP(=O)(OC)OC	inactive	
C#CCOS(=O)OC1CCCCC1Oc1ccc(C(C)(C)C)cc1 (configuration not stated)	inactive	
COC(=O)c1ccccc1C(=O)OC	inactive	
O=C(O)COc1nc(Cl)c(Cl)cc1Cl	inactive	
CCCCNC(=O)OCC#CI	inactive	
N#Cc1nn(-c2c(Cl)cc(C(F)(F)F)cc2Cl)c(N)c1S(=O)C(F)(F)F (configuration not stated)		83.4 µM (active)
Cc1ccc(-c2c(Cl)nc(C#N)n2S(=O)(=O)N(C)C)cc1	inactive	
CCc1nn(C)c(C(=O)NCc2ccc(C(C)(C)C)cc2)c1Cl		0.382 µM (active)
CCCN(CCC)c1c([N+](=O)[O-])cc(S(N)(=O)=O)cc1[N+](=O)[O-]	inactive	91.3 µM (active) and 79.8 µM (active)
OC(c1ccc(Cl)cc1)(c1cncnc1)c1ccccc1Cl (configuration not stated)		50 µM (active)
Fc1ccc(Oc2ccnc3cc(Cl)cc(Cl)c23)cc1	inactive	
CNC(=O)ON=CC(C)(C)SC	inactive	
COP(N)(=O)SC (configuration not stated)	inactive	
CC(C)C1(C)N=C(c2nc3ccccc3cc2C(=O)O)NC1=O (configuration not stated)	inactive	
O=C(O)c1nc(Cl)ccc1Cl	inactive	
